From the supplement of paper PMC3334620
In all, about 33,000 sequences were measured (“E-score (-0.5 to 0.5)”: median about -0.054, highest 2% from about 0.35 on). The sample as a whole holds a higher share of the highest values than the screen did.

Molecular target: T1, Stb5 (UniProt P38699)
T1 sequence: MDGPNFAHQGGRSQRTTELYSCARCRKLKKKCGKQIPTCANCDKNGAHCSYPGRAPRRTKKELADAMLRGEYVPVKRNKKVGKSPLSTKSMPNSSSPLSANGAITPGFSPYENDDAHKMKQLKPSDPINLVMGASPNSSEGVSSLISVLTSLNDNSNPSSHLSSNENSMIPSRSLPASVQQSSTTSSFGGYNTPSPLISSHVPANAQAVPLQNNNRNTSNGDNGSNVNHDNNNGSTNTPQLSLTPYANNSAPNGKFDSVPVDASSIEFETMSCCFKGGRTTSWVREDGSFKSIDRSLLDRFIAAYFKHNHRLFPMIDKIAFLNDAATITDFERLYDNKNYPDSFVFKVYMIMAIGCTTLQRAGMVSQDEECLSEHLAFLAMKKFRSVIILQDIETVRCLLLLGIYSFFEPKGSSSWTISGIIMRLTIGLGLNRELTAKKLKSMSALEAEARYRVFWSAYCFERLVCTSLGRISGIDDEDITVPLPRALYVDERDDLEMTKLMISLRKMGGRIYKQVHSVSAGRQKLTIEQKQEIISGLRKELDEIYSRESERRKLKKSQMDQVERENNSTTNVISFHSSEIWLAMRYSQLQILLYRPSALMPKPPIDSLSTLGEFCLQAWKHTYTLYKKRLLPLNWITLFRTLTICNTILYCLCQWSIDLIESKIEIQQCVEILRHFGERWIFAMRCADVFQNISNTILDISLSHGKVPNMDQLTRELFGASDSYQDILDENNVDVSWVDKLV
Test: PBM E-score (8-mer binding enrichment) (E-score (-0.5 to 0.5)); higher = stronger / more preferred TF binding
Settings: protein concentration: 200 nM; construct: GST-full length
Protocol: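 Universal 'all 10-mer' protein binding microarrays (Agilent AMADID 015681) probed with GST-tagged S. cerevisiae TFs (full-length or DBD) made by in vitro transcription/translation (PURExpress), about 100-200 nM. Bound TF was detected with fluorescent anti-GST. Each ungapped 8-mer (which stands for itself and its reverse complement) is scored by the PBM enrichment score (E-score), a modified Wilcoxon-Mann-Whitney statistic from -0.5 to +0.5, computed with the Universal PBM Analysis Suite. Scale: above 0.35 generally sequence-specific binding.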

Sequence | PBM E-score
CGACGGTA | 0.352
CGCAGCAG | -0.0406
GACAAAGA | -0.0701
AGCGAGAC | -0.0631
CGGCAATC | 0.185
AGAGTCCG | 0.378
ACCGGGGC | 0.359
CGAATAGC | 0.0153
CCCCGTGC | 0.375
TAAAAAGA | 0.046
CTCGCCGA | -0.0352
ACGAGAAT | 0.00633
TGCCGACA | 0.298
ATGCCGTG | 0.144
CGCACTTA | 0.368
CATCCATG | -0.205
GGCGGCAC | 0.343
ATAACGCC | 0.359
AGACCAGG | -0.149
CTAAGGCA | -0.101
CCCCGACC | 0.355
ACTTGACC | -0.0754
AAGTAGGT | 0.00443
GGGTTTTA | 0.322
ACGGTACT | 0.389

Sequence | PBM E-score
ACCGGTAT | 0.336
GCACCGAC | 0.45
AGCGATGA | 0.0899
CGAAAGAG | -0.0144
CGTTACCA | -0.112
CGGAGACG | 0.166
CTAAAGCC | 0.228
TACCCCAA | -0.157
ACTTTCCA | -0.0496
CCTGTGAC | -0.0962
AACCGACC | 0.244
AGTCGGGA | 0.287
CGGTCGGC | 0.352
AGCACCCG | 0.153
CAGCTGTC | -0.31
GCACGTGA | -0.337
CGACCCGA | 0.117
CATTGGCC | -0.214
CAACCCGC | 0.169
CAGCGGAG | 0.352
ACTATCCA | 0.0766
CGCGGGGC | 0.321
ATCCGCTA | 0.155
CGGCGGCA | 0.411
AACCGACG | 0.286

Sequence | PBM E-score
AACCTCCT | -0.234
AGTGATAC | -0.128
CGGTGCGA | 0.384
GTCGGACA | 0.385
AGCGGACA | 0.393
GGGGGGTA | 0.0523
AACGACAG | -0.205
CCCGGTGA | 0.261
CCCATGCC | 0.0152
CCCCGATC | 0.374
CGCAATAC | -0.0062
GACGCCGA | 0.342
ATAACCCA | -0.157
ACGTTGTA | -0.0486
ATAAAGCC | 0.359
AATACCAT | -0.0252
CTTCCCGC | 0.129
TGTATTAA | -0.0825
ATTAAGAA | 0.0289
CGAGTTTC | -0.0887
AATACTCC | 0.173
ACCGCCCG | 0.345
CACCCCGG | 0.277
CGGACCAG | 0.0937
AACCGGTA | 0.261

Sequence | PBM E-score
GCACTCTA | -0.0909
AGTAGTTG | -0.0997
AAATACCC | 0.279
CCGATGAC | 0.301
GTCCACAC | 0.162
GCCGCTAA | 0.296
GCAGTTGA | -0.177
CCGCGGCA | 0.367
CGATAACC | 0.16
CTTCGGCA | 0.209
AAACGCCG | 0.449
GGACAAAC | 0.0886
AGCCCGAT | 0.328
AGCGGGGG | 0.277
AATCTGCA | -0.273
ACACAGAG | -0.0564
ACGCCGGA | 0.343
TATGCACA | -0.16
ATCCGACC | 0.262
ATAAGGGG | -0.0458
CAACCCCG | 0.371
ACGTCATC | -0.115
ATACTATG | -0.0158
ATGTGGGC | 0.089
CGGTTATA | 0.37

Sequence | PBM E-score
ACAGGTCA | -0.136
CATACCGG | 0.193
CGTCTTAA | -0.0278
ATTCAAAG | -0.12
ATCGCCAG | -0.0866
ATACCCCA | -0.0468
TTATAGAA | -0.0532
AAGTCCTA | 0.0926
CTATCGGA | 0.402
CACTCCGA | 0.242
AACGCCTC | -0.064
AACGGTGG | 0.245
ATCTTTGA | -0.157
GGTCGGCA | 0.375
AAACCCGA | 0.395
ATCTACAT | -0.193
AGGCGGGA | 0.234
AGAATCTG | -0.0539
CCGCCGAA | 0.347
CCGCTCGC | 0.373
TACCCCCA | -0.114
CTGTTCGC | -0.0755
CATCACCG | 0.251
CCCTGCAG | -0.0201
AGGAGCAT | -0.255

Sequence | PBM E-score
GGGCGGAA | 0.241
ACCGCCAG | 0.368
TCCGCCGA | 0.346
AGGTCGCA | 0.0143
TATGTCCA | 0.133
AATCCGCG | 0.21
AAGGACCG | 0.383
ACCAGCGA | 0.0766
CCGTCGGA | 0.37
AACACATA | -0.222
TATGTGAA | -0.344
ATGGCGAG | -0.242
AGATAACA | -0.0529
ACACCGCT | 0.419
AGCGCCGC | 0.41
ACCCCCCA | -0.204
AGGTGTCC | -0.164
GTCCGCTA | 0.374
GACCGCAA | 0.248
ATTCCGAC | 0.254
ACCGCGGA | 0.358
ATGTCCCC | 0.224
CCCGACCC | 0.247
ACCGACGC | 0.306
GACCATCA | 0.0409

Sequence | PBM E-score
ATATGTCG | 0.083
AGCACGGG | 0.199
ACCGCTAA | 0.263
ATCAAAGA | -0.248
ATTTATTG | -0.0662
GCACCACA | -0.0487
TCGTGGAA | 0.00034
CCGCTCCG | 0.361
AGAGAAGC | -0.27
CGGGGTAA | 0.424
CGCGTCTC | 0.0131
GGTCGGTA | 0.319
CCTTTTGA | -0.106
CTCTACCC | -0.316
CAAGAGGG | -0.306
ACCCTAGG | -0.165
TCAGCTAA | -0.245
AGTACGAT | -0.165
CGGAGCTC | 0.249
ATAATGCC | 0.386
CAAACGCC | 0.243
GGTCCGAA | 0.328
CAAAGTGG | -0.254
TGTGTTAA | -0.145
